Compound activity deposited in PubChem BioAssay by National Center for Advancing Translational Sciences (NCATS).
Rows were chosen to be rich in hits. Some 19% of all compounds tested hit in one or more screens of this group.
Pf growth 96h – Primary qHTS for delayed death inhibitors of the malarial parasite plastid, 96 hour incubation. AID 504834, 2011. P. falciparum luciferase reporter growth, 96 h. Potency, µM (series often up to 28.7 µM), actives largely listed as inhibitors. 6.9% of 320,000 active
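Luminescence readout: decreased luciferase signal marks inhibited growth of reporter-expressing P. falciparum in infected red cells (2% hematocrit, 0.05% parasitemia final), exposed to compound two generations (96 h, 37 C, 5% CO2).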
Pf growth 48h – Primary qHTS for delayed death inhibitors of the malarial parasite plastid, 48 hour incubation; Potency, µM (highest dose often 28.7 µM), usual class: inhibitors; P. falciparum luciferase growth in erythrocytes, 48 h; AID 504832, 2011; 5.9% of 310,000 active
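First compound was added to culture medium, then infected red cells at 0.1% parasitemia and 2% hematocrit (final). After incubation at 37 C under 5% CO2, luciferase detection reagent was dispensed and light output recorded.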
AMA1-RON2 inh – qHTS for Inhibitors of AMA1-RON; Towards Development of Antimalarial Drug Lead: Primary Screen; Plasmodium falciparum AMA1 (3D7) - RON2 peptide interaction; AlphaScreen AMA1-biotinylated RON2 peptide binding; Potency, µM (top dose mostly 58.2 µM), actives largely listed as inhibitors; 0.2% of 360,000 active; AID 720542, 2013; also: nearly all actives have a fitted effect of over 45% in size
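AMA1 (3D7) with his tag at 25 nM final met compounds first, then biotinylated RON2 peptide at 25 nM; detection used donor plus acceptor beads, 10 µg/mL apiece, read by AlphaScreen after 30 min at room temperature.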
Shiga toxin inh – A qHTS for Small Molecule Inhibitors of Shiga Toxin; inhibition, % at 38.7 µM; Vero cells, Shiga toxin protein synthesis inhibition reporter; 9.2% of 290,000 active; in the data active = inhibition mostly above about 28%, no sharp cut-off; inactive = mostly below about 43%
SARS PLP yeast – qHTS of Yeast-based Assay for SARS-CoV PLP | 0.19% of 330,000 active | AID 485353, 2010 | S. cerevisiae expressing SARS-CoV PLpro, growth rescue | Potency, µM (highest dose often 32.9 µM), most hits filed as activators; calls by dose curve; also: nearly all actives have a fitted effect of over 55% in size
CHX counter – Cycloheximide Counterscreen for Small Molecule Inhibitors of Shiga Toxin. cell reporter, cycloheximide protein synthesis inhibition counterscreen. max response, %. 12% of 300,000 active. AID 2314, 2010; in the data active = max response mostly above about 13%, no sharp cut-off; inactive = mostly below about 14%; also: read at 38.3 µM for the half of the compounds with a filed dose
Of the large screens only hits and unclear results are named; the others gave an inactive call. Unless noted, calls follow the shape of the dose curve; as a rule, active = well fitted curve in the direction sought with a large enough effect; inconclusive = small, poorly fitted or top-dose-only effect, or another doubt; inactive = no such curve, though single readings can be large; an effect the other way counts as inactive or inconclusive.

Cc1cc(C)c(S(=O)(=O)NCC2CCC(C(=O)NCCCN3CCC(C)CC3)CC2)c(C)c1 (centres undefined)	Pf growth 48h 9.3µM
COC(=O)c1scc(C)c1S(=O)(=O)Nc1ccc(C)cc1	Pf growth 96h 11.7µM, Pf growth 48h inconclusive
CCCCOc1ccc(NC(=O)CN2CCN(CC)CC2)cc1	none
CC(=O)c1cccc(CN2CCC(C(=O)Nc3ccc(-c4cccc(C)c4)cc3)CC2)c1	Pf growth 48h 4.1µM
Cc1cc(NC(=O)c2cccc(Br)c2)n[nH]1	none (no result: Shiga toxin inh, CHX counter)
Cc1nc(SCC(=O)Nc2nc3ccccc3s2)n[nH]1	Pf growth 96h inconclusive, Shiga toxin inh 69, CHX counter 54
O=C(c1cc(C2CC2)on1)N1CCCC(N2CCN(c3ccc(F)cc3)CC2)C1 (centres undefined)	Pf growth 48h inconclusive
Cc1cccc2nc(CSc3nc4ccccc4[nH]3)cn12	none
COc1ccc(C(CNC(=O)c2ccc(C)c(S(=O)(=O)Nc3ccccc3OC)c2)N2CCCC2)cc1 (centres undefined)	Pf growth 96h inconclusive, Pf growth 48h 4.1µM
COc1ccccc1OCC(=O)/C=C1/N(C)c2ccccc2C1(C)C	Pf growth 96h inconclusive, Pf growth 48h inconclusive
Brc1ccccc1OCCOCCOc1cccc2cccnc12	Pf growth 96h inconclusive
CC(C)(C)C1c2[nH]c3ccccc3c2CCN1Cc1cccc(OCCO)c1 (centres undefined)	Pf growth 96h inconclusive, CHX counter 11
Cc1ccc(Nc2nc(C(=O)N3CCC(C(=O)NC(C)C)CC3)cs2)cc1	CHX counter 17
Cn1cc(Br)c(C(=O)NNC(=O)Nc2ccccc2C(F)(F)F)n1	CHX counter 26.2
C/C(=N\NC(=O)c1c(C)nc2ccccn12)c1ccc(O)cc1O	Pf growth 96h 3.3µM, Pf growth 48h inconclusive
COc1cc2[nH]c(=O)n(CCC(=O)NCCC(C)C)c(=O)c2cc1OC	none (no result: Pf growth 96h, Pf growth 48h)
CCOC(=O)/C(=N\Nc1ccc(OC)cc1)c1csc(Nc2ccccc2)n1	Pf growth 96h 10µM (no result: Pf growth 48h)
O=C(NCCc1ccc(Cl)cc1)C1CCC(=O)N1Cc1ccccc1Cl (centres undefined)	none
CCc1nn(CC(=O)NCc2cccnc2)c(=O)c2cc3occc3n12	Pf growth 96h 10µM
O=C(O)c1ccc(S(=O)(=O)NCC2CCCO2)cc1 (centres undefined)	none
Cc1cc(C)c(S(=O)(=O)N2CCCC(C(=O)NCc3ccncc3)C2)c(C)c1 (centres undefined)	none
CCCC(=O)NC(c1ccccc1Cl)c1c(O)ccc2ccccc12 (centres undefined)	Pf growth 48h 10µM
Cc1cccc(NC(=S)N=Nc2c(O)[nH]c3ccccc23)c1	Pf growth 96h 2.9µM, Pf growth 48h inconclusive
NC(=O)C1C(=O)c2ccccc2C1(C[N+](=O)[O-])c1ccccc1 (centres undefined)	none (no result: Pf growth 96h, Pf growth 48h, Shiga toxin inh, SARS PLP yeast, CHX counter)
Cc1nn(-c2ccccc2)c(Cl)c1/C=N/Nc1nnc(C)c(=O)[nH]1	Pf growth 96h inconclusive
CC(=O)N1c2ccc(S(=O)(=O)N3CCC(C(=O)NCc4ccc(Cl)cc4)CC3)cc2CC1C (centres undefined)	Pf growth 48h 9.3µM
COc1ccc(CC(NC(C)=O)C(=O)NC2CCN(c3c4c(nc5ncnn35)CCC4)CC2)cc1OC (centres undefined)	none
O=C(/C=C/c1ccco1)Nc1nc(-c2ccc(F)c(F)c2)cs1	Pf growth 48h inconclusive, CHX counter 18
CCn1c(Cn2nnc(-c3ccccc3)n2)nnc1SCC(=O)Nc1cccc(C(C)=O)c1	none (no result: Pf growth 48h)
CN(CC(=O)Nc1ccccc1Cl)C(=O)CN1C(=O)C2CC=CCC2C1=O (centres undefined)	none (no result: Pf growth 96h, Pf growth 48h, Shiga toxin inh, CHX counter)
CCCCN(CCCC)CCNC(=O)c1ccc2nc(-c3ccccc3NC(C)=O)c(=O)[nH]c2c1	Pf growth 48h 2.3µM
Cc1cccc(NC(=O)c2ccc(S(=O)(=O)N(C)C)cc2)c1	CHX counter 15.8
CCOC(=O)C1(Cc2cccc(OC)c2)CCCN(C(=O)c2cc(C)oc2C)C1 (centres undefined)	Pf growth 48h inconclusive, Shiga toxin inh 76.0, CHX counter 39.4
CCn1cc(C(=O)O)c(=O)c2cc(F)c(N3CCNCC3)nc21	Pf growth 96h 1.44µM, Pf growth 48h 3.61µM (no result: Shiga toxin inh, SARS PLP yeast, CHX counter)
CCNC(=O)N(C)C[C@H]1N[C@@](CC)(C(=O)OC)[C@H]2C(=O)N(Cc3ccccc3)C(=O)[C@@H]12	none (no result: Pf growth 96h, Pf growth 48h, Shiga toxin inh, CHX counter)
C/C(=N\NC(=O)c1cc2c(s1)CCC(C)C2)c1ccc[nH]1 (centres undefined)	none (no result: Shiga toxin inh, CHX counter)
Cc1ccc(-c2cc(N)n(-c3ccc(F)cc3)n2)cc1	Shiga toxin inh 67, CHX counter 49
Cc1onc(-c2ccccc2Cl)c1C(=O)N1CCCCC1	none
O=C(Nc1c(C(=O)N2CCOCC2)cnn1-c1ccccc1Cl)c1ccco1	none
Cc1ccc(OCc2nc(-c3cccs3)no2)c([N+](=O)[O-])c1	Pf growth 96h inconclusive, Shiga toxin inh 100, CHX counter 45
CCOc1ccc(-c2nnc(SCC(=O)O)n2Cc2ccccc2)cc1	Pf growth 96h 0.93µM (no result: Shiga toxin inh)
O=C(NC1CCCC1)C(c1cccnc1)N(Cc1ccc(F)cc1)C(=O)c1csnn1 (centres undefined)	none
COc1ccc(C(c2c(C)n(C)n(-c3ccccc3)c2=O)c2c(C)n(C)n(-c3ccccc3)c2=O)cc1OC	Pf growth 96h inconclusive, Pf growth 48h inconclusive (no result: Shiga toxin inh)
COc1ccc2c(c1OC)CN1CCc3cc4c(cc3[C@H]1C2)OCO4	Pf growth 96h 0.72µM, Pf growth 48h 3.7µM (no result: Shiga toxin inh, CHX counter)
Cc1c(Cc2ccccc2)c(=O)oc2cc(OCC(=O)NCC3CCC(C(=O)O)CC3)ccc12 (centres undefined)	Pf growth 96h 11.7µM, Pf growth 48h inconclusive
O=C(NC1CCCC1)C(c1ccccn1)N(C(=O)c1csnn1)c1ccc(F)cc1 (centres undefined)	none
O=C(NC1CC1)c1cccc(Nc2ccc(-c3ccc4c(c3)OCCO4)nn2)c1	Pf growth 48h inconclusive, Shiga toxin inh 55, CHX counter 31
c1ccc2[nH]c(SCc3cn4ccccc4n3)nc2c1	Pf growth 48h inconclusive, Shiga toxin inh 54, CHX counter 20
CCC(C)NC(=O)CSc1nc(-c2cccs2)cc(C(F)(F)F)n1 (centres undefined)	Pf growth 96h 5.2µM (no result: Pf growth 48h)
Brc1ccc2c(c1)OCCOCCOCCOCCOCCO2	Pf growth 96h 10µM
COc1cccc2sc3ccc(C#CC4(N)CCCCC4)cc3c(=O)c12	Pf growth 96h inconclusive, Pf growth 48h inconclusive, Shiga toxin inh 64.1, CHX counter 32.0
CN1CCN(C(=O)C23CC4CC(C2)CC(c2ccccc2)(C4)C3)CC1	Pf growth 96h inconclusive, Pf growth 48h inconclusive
COc1ccc(NC(=O)Nc2ccc3c(c2)CCC3)cc1	Shiga toxin inh 36.0, CHX counter 26.7
NS(=O)(=O)c1ccc(NC(=O)/C=C/c2ccc(S(=O)(=O)NCc3ccco3)cc2)cc1	Pf growth 96h inconclusive
